Assay outcomes (PubChem)
TROY NFkB inh: TROY signaling inhibition; inhibition, % at 10 µM; Q293 LMP1-TROYcd NF-kB luciferase reporter, 4 h; 0.98% of 360,000 active;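 active = compounds whose plate-normalised and pattern-corrected inhibition of the luciferase reporter signal at the single screening dose is 50% or more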
EWS-Fli block: blocks EWS/Fli oncoprotein-driven transcription; A673 NR0B1-luciferase reporter, viability-normalised; inhibition, % at 12.6 µM; 0.67% of 350,000 active; AID 651661;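 active = mean inhibition of at least 50% after viability correction, with every replicate also passing that limit; inconclusive = mean reaches 50% but only one of two replicates passes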;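 note: firefly luciferase signal divided by Alamar Blue viability fluorescence both relative to DMSO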
TWEAK-Fn14 inh: TWEAK-Fn14 signaling inhibition | TWEAK-stimulated Fn14 reporter cells, luciferase luminescence, 8 h | inhibition, % at 10 µM | 2% of 360,000 active; in the data active = inhibition above about 50%
LGR2 inh: Drosophila LGR2 receptor signaling inhibition; inhibition, % at 9.99 µM; HEK293 LGR2, CRE-luciferase, bursicon-stimulated, 4 h; 0.35% of 380,000 active;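 active = drop in luminescence signal, shown as inhibition above about 50% in the replicate tests, limit read from the data, passing the limit was not always enough; inconclusive = probably only some replicates passing the limit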;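 note: agonist challenge used bursicon conditioned medium at about half maximal strength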
EBV LMP1 NFkB: reduces LMP1-driven NF-kappaB luciferase signal. LMP1-induced NF-kappaB luciferase reporter cells, luminescence. inhibition, % at 12.5 µM. 0.69% of 350,000 active; in the data active = inhibition above about 41%; inconclusive = no clear call, values can overlap the other calls
A number is an active result; n = inactive; u = inconclusive; x = not tested or not shown. Sampled rows, rich in hits. Any-hit rate of the full collection: about 2.6%.

SMILES | TROY NFkB inh | EWS-Fli block | TWEAK-Fn14 inh | LGR2 inh | EBV LMP1 NFkB
c1ccc(CN2CCN(c3ncnc4c3[nH]c3ccccc34)CC2)cc1 | 67 | x | 97 | x | 53
CCOC(=O)c1ccc(NC(=S)N2CCSC2c2ccc(OC)cc2)cc1 (configuration not stated) | n | x | n | n | 67
O=C(C[C@@H]1CC[C@H]2[C@@H](COC[C@H](O)CN2Cc2cccc(-c3ccncc3)c2)O1)N1CCCCC1 | x | n | x | n | x
CN1/C(=C\C(=O)c2cncc(Br)c2)C(C)(C)c2ccccc21 | n | x | 56 | n | n
Cc1cccc(OCC(=O)Nc2ccc3c(c2)nc(CN2CCCCC2)n3C)c1 | 58 | n | 81 | n | n
COc1ccc(NC(=O)c2cc3ccccn3n2)cc1 | n | n | 63 | n | n
Cc1ccc(S(=O)(=O)N2CCOCC2)cc1C(=O)OCC(=O)c1c(N)n(C)c(=O)n(C)c1=O | n | n | n | x | n
c1ccc(-c2csc3ncnc(NCC4COc5ccccc5O4)c23)cc1 (configuration not stated) | 59 | n | 91 | n | n
CCN(c1ccccc1)S(=O)(=O)c1ccc(C(=O)Nc2ccncc2)cc1 | n | n | n | n | n
COCCn1c(C)cc(C(=O)COC(=O)c2ccc[nH]c2=O)c1C | 59 | x | 71 | n | n
CS(=O)(=O)c1nc(S(=O)(=O)c2ccc(Cl)cc2)c(N2CCOCC2)s1 | n | n | n | n | n
Cc1nc(/C=C/c2ccccc2)[nH]c(=O)c1-c1ccccc1 | n | x | 64.1 | n | n
O=S1(=O)c2ccc(Br)cc2N2CCC[C@@H]2CN1Cc1ccccc1 | n | 52 | n | n | n
CCC1CCCCN1S(=O)(=O)c1ccc2c(c1)CCN2C(=O)C1CCC1 (configuration not stated) | n | x | n | x | n
C[C@@H]1CCCCO[C@H](CN(C)S(=O)(=O)c2cn(C)cn2)[C@H](C)CN([C@@H](C)CO)C(=O)c2cc(NS(=O)(=O)c3ccc(F)cc3)ccc2O1 | x | n | x | n | x
Cc1cc(C(=O)CSc2ccc(Cl)cc2)cc(C)c1OC(=S)N(C)C | 79.9 | x | n | x | n
O=C(Nc1cccc(Oc2ccc(C(=O)O)c(C(=O)O)c2)c1)c1ccc(-c2ccccc2)cc1 | n | n | n | 56 | n
c1ccc2c(c1)Nc1ccncc1S2 | n | n | 55 | x | n
C[C@H](CO)N1C[C@H](C)[C@H](CN(C)C(=O)Nc2cccc3ccccc23)OCCCC[C@H](C)Oc2ccc(NC(=O)NC3CCCCC3)cc2C1=O | x | n | x | 60.0 | x
Cc1ccc(C)c(-n2nnnc2Sc2nnnn2-c2ccccc2)c1 | 53 | x | 101 | x | n
O=C(Nc1ccccc1SC(=O)c1ccccc1)c1ccccc1 | n | n | n | n | n
O=C1CC(C(=O)Nc2ccccc2)C2(CCCCC2)O1 (configuration not stated) | n | x | n | x | 65
O=C(Nc1nc(-c2ccc(Cl)cc2)cs1)NC1CCCCC1 | 58.1 | x | 68.0 | n | n
CC1CCCN(c2sc(S(C)(=O)=O)nc2S(=O)(=O)c2ccc(Cl)cc2)C1 (configuration not stated) | n | x | 51.2 | n | n
O=C(Nc1ccccc1F)N[C@@H]1CC[C@@H](CCNC(=O)C2CCCCC2)O[C@@H]1CO | x | n | x | n | x
SMILES | TROY NFkB inh | EWS-Fli block | TWEAK-Fn14 inh | LGR2 inh | EBV LMP1 NFkB
CN1CCN(CC(=O)Nc2cccc(S(=O)(=O)N(C)c3ccccc3)c2)CC1 | n | n | n | x | 74.0
c1ccc(Cc2cnc(N3CCN(Cc4cccc(-c5ccsc5)n4)CC3)nc2)cc1 | x | n | x | n | x
CN1CCN(c2ccc(NC(=O)c3cc4ccccc4o3)cc2)CC1 | n | n | n | n | n
Cc1ccc(C(=O)NC(=C(Cl)Cl)S(=O)(=O)c2ccc(Cl)cc2)cc1 | n | n | 93.3 | n | n
O=C(N[C@H]1C=C[C@H](CC(=O)N2CCC(Cc3ccccc3)CC2)O[C@H]1CO)c1cnccn1 | x | x | x | n | x
Cc1cc(C)nc(SCCC(=O)Nc2ccccc2C)n1 | n | x | 106.3 | x | n
Cc1ccc(NC(=S)NNc2ncc(C(F)(F)F)cc2Cl)c(C)c1 | n | x | n | x | n
Cc1ccccc1Nc1nc(Nc2ccccc2C)nc(SC2=NCCS2)n1 | n | n | 71 | n | n
CC(=O)Nc1cccc(-c2nc3ccccc3[nH]2)c1 | n | n | n | x | n
CCOc1ccc2nc(NC(=O)COC)sc2c1 | n | x | n | x | n
C[C@@H]1CCCCO[C@@H](CN(C)C(=O)Nc2ccc(F)cc2)[C@@H](C)CN([C@H](C)CO)C(=O)c2cc(NC(=O)Cc3ccccc3)ccc2O1 | x | n | x | n | x
O=C(N[C@@H]1CC[C@H](CC(=O)N2CCN(c3ccccc3)CC2)O[C@H]1CO)c1ccncc1 | x | n | x | n | x
COCC(=O)Nc1ccc2c(c1)OC[C@H](C)N(C(=O)Cc1ccccn1)C[C@@H](C)[C@@H](OC)CN(C)C2=O | x | n | x | n | x
C[C@@H]1CN([C@@H](C)CO)C(=O)c2cccc(NS(=O)(=O)c3cn(C)cn3)c2O[C@H]1CN(C)C(=O)NC1CCCCC1 | x | n | x | n | x
O=C(N/N=C/c1cn(Cc2ccccc2)c2ccccc12)c1ccncc1 | n | n | n | n | n
CC(=O)Nc1sc2c(c1-c1nc3ccccc3s1)CCN(C(C)C)C2 | n | x | n | x | 78.2
CCC(/C=C1\Sc2ccc(OC)cc2N1CCO)=C\c1sc2ccc(OC)cc2[n+]1CCO | n | n | n | n | 45.8
CN1CCN(C(=O)C[C@H]2CC[C@H]3[C@@H](COC[C@@H](O)CN3C(=O)C3CC3)O2)CC1 | x | n | x | n | x
O=C(/C=C/c1ccc(OCCCF)cc1)Nc1ccnc(-c2ccncc2)n1 | n | n | n | n | n
COc1ccc(NC(=O)Nc2ccc3c(c2)C(=O)N([C@@H](C)CO)C[C@@H](C)[C@H](CN(C)Cc2ccc(C(F)(F)F)cc2)OCCCC[C@@H](C)O3)cc1 | x | n | x | n | x
COc1ccccc1-c1nc(-c2ccccn2)no1 | 66 | 73 | 96 | 78 | 62
C[C@@H]1CCCCO[C@H](CN(C)Cc2ccc(C(F)(F)F)cc2)[C@H](C)CN([C@@H](C)CO)C(=O)c2cc(NC(=O)c3ccccc3)ccc2O1 | x | 64 | x | n | x
CCCNC(=O)[C@H]1[C@H](CO)[C@H]2Cn3c(cccc3=O)[C@H]2N1C(=O)C1CC1 | x | x | x | n | x
c1ccc2c(c1)oc1c(NCCN3CCOCC3)ncnc12 | n | x | n | x | n
CCOC(=O)c1c(-c2ccccc2)csc1NC(=O)CSc1nnc(C)s1 | n | x | 78.9 | n | n
SMILES | TROY NFkB inh | EWS-Fli block | TWEAK-Fn14 inh | LGR2 inh | EBV LMP1 NFkB
COc1cc2c(cc1OC)CN(c1ccc(C(F)(F)F)cn1)CC2 | n | x | 51 | n | n
Cc1ccc(S(=O)(=O)C(NC(=O)c2ccccc2)=C(Cl)Cl)cc1 | n | x | 64.7 | x | n
CCN(CC)S(=O)(=O)c1ccc(NC(=O)c2cc(-c3cccs3)nc3ccccc23)cc1 | n | n | n | x | n
O=C(CCNS(=O)(=O)c1cccc2nsnc12)Nc1ccc2c(c1)OCCO2 | n | x | 57.7 | x | n
CCCC#Cc1ccc([C@@H]2[C@H](CO)N3C(=O)CN(C(=O)CN4CCOCC4)C[C@@H]23)cc1 | x | n | x | n | x
CC(C)CC#Cc1ccc2c(c1)O[C@H](CN(C)Cc1cncnc1)[C@@H](C)CN([C@H](C)CO)S2(=O)=O | x | n | x | n | x
CC(=NNC(=S)N1CCN(C2CCCCCC2)CC1)c1ccccn1 | n | n | n | n | n
O=C(CN1CCC(n2nnc3cc(C(F)(F)F)ccc32)CC1)Nc1ccc2c(c1)CCC2 | n | x | n | x | n
COCc1cc(Sc2ccc(Cl)cc2)nc(C)n1 | n | n | n | n | n
CC(C)[Si](C#CCCCC#N)(O[C@H](c1ccccc1)c1cn(Cc2cccc(Cl)c2)nn1)C(C)C | x | n | x | x | x
